Experimental data as given in the supplement of paper PMC6555819.

Columns and labels:
Assay in all cases: PBM binding z-score (relative to random genomic background probes); higher = stronger binding; sequences stand for … in GC…GCGATTGACAGCGTAGAATGAAGG
[1] = tested on: FXR:RXRa (NR concentration 270 nM, RXRa partner concentration 90 nM)
Summary of the method: (§1)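 Probes were double-stranded and carried 34-nt variable regions with direct-repeat seeds, single-nucleotide variants, half-site ablations and random human genomic background sequences, printed on custom Agilent 4×180K protein-binding microarrays. Arrays were incubated 1 h with ligand-free nuclear receptor dimers in PBS pH 7.4, 2% milk, 0.02% Triton X-100, 1 mM DTT, 0.2 mg/mL BSA and 0.4 mg/ml salmon testes DNA. Antibodies against each partner (one per run) detected binding, and scanned fluorescence was regression-normalized. Binding z-scores use the random background probes as reference.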

[2] = tested on: LXRa:RXRa (NR concentration 270 nM, RXRa partner concentration 90 nM)
Summary of the method: as §1

[3] = tested on: LXRa homodimer (NR concentration 270 nM)
Summary of the method: as §1

[4] = tested on: LXRb:RXRa (NR concentration 270 nM, RXRa partner concentration 90 nM)
Summary of the method: as §1

[5] = tested on: LXRb homodimer (NR concentration 270 nM)
Summary of the method: as §1

[6] = tested on: PPARa:RXRa (NR concentration 270 nM, RXRa partner concentration 90 nM)
Summary of the method: as §1

[7] = tested on: PPARg:RXRa (NR concentration 180 nM, RXRa partner concentration 90 nM)
Summary of the method: as §1

[8] = tested on: PPARg:RXRa 270nM:90nM, anti-RXR (NR concentration 270 nM, RXRa partner concentration 90 nM)
Summary of the method: as §1

[9] = tested on: PPARg:RXRa 30nM:10nM, anti-RXR (NR concentration 30 nM, RXRa partner concentration 10 nM)
Summary of the method: as §1

[10] = tested on: PPARg:RXRa 90nM:30nM, anti-RXR (NR concentration 90 nM, RXRa partner concentration 30 nM)
Summary of the method: as §1

[11] = tested on: PPARg:RXRa DBDmut IVT, anti-RXR (DBD mutation: RXRa K156A/R161A, NR concentration 270 nM, RXRa partner concentration 90 nM)
Summary of the method: as §1

[12] = tested on: PPARg:RXRa IVT, anti-PPARg (NR concentration 270 nM, RXRa partner concentration 90 nM)
Summary of the method: as §1

[13] = tested on: PPARg DBDmut:RXRa IVT, anti-PPARg (DBD mutation: PPARg1 K132A/R137A, NR concentration 270 nM, RXRa partner concentration 90 nM)
Summary of the method: as §1

[14] = tested on: PPARg DBDmut IVT, anti-PPARg (DBD mutation: PPARg1 K132A/R137A, NR concentration 270 nM)
Summary of the method: as §1

[15] = tested on: PPARg homodimer (NR concentration 180 nM)
Summary of the method: as §1

[16] = tested on: PXR:RXRa (NR concentration 270 nM, RXRa partner concentration 90 nM)
Summary of the method: as §1

[17] = tested on: PXR homodimer (NR concentration 270 nM)
Summary of the method: as §1

[18] = tested on: RARa:RXR (NR concentration 270 nM, RXRa partner concentration 90 nM)
Summary of the method: as §1

[19] = tested on: RARa homodimer (NR concentration 270 nM)
Summary of the method: as §1

[20] = tested on: RARb:RXRa (NR concentration 270 nM, RXRa partner concentration 90 nM)
Summary of the method: as §1

**Q.** Which PBM binding z-score [1] does the source give for CAAACTAGGTCACCGGTAGGTCAAAGTCCGCATG here?
**A.** Its PBM binding z-score is 5.71.

**Q.** What about the PBM binding z-score [2] of the same sequence?
**A.** Its PBM binding z-score is 4.92.

**Q.** And the PBM binding z-score [3]?
**A.** Its PBM binding z-score is 3.87.

**Q.** What about the PBM binding z-score [4] of the same sequence?
**A.** Its PBM binding z-score is 4.52.

**Q.** And the PBM binding z-score [5]?
**A.** The PBM binding z-score was 0.66.

**Q.** What about the PBM binding z-score [6] of the same sequence?
**A.** Its PBM binding z-score is 5.98.

**Q.** And the PBM binding z-score [7]?
**A.** Its PBM binding z-score is 9.32.

**Q.** What about the PBM binding z-score [8] of the same sequence?
**A.** Its PBM binding z-score is 7.44.

**Q.** What about the PBM binding z-score [9] of the same sequence?
**A.** The PBM binding z-score was 5.74.

**Q.** What about the PBM binding z-score [10] of the same sequence?
**A.** Its PBM binding z-score is 7.12.

**Q.** What about the PBM binding z-score [11] of the same sequence?
**A.** Its PBM binding z-score is 8.32.

**Q.** And the PBM binding z-score [12]?
**A.** Its PBM binding z-score is 9.19.

**Q.** And the PBM binding z-score [13]?
**A.** The PBM binding z-score was 3.98.

**Q.** And the PBM binding z-score [14]?
**A.** Its PBM binding z-score is 4.14.

**Q.** And the PBM binding z-score [15]?
**A.** Its PBM binding z-score is 4.51.

**Q.** And the PBM binding z-score [16]?
**A.** Its PBM binding z-score is 4.51.

**Q.** And the PBM binding z-score [17]?
**A.** The PBM binding z-score was 0.526.

**Q.** And the PBM binding z-score [18]?
**A.** The PBM binding z-score was 5.43.

**Q.** And the PBM binding z-score [19]?
**A.** The PBM binding z-score was 1.6.

**Q.** And the PBM binding z-score [20]?
**A.** Its PBM binding z-score is 4.95.

**Q.** For TAGCGTAGGTCATGCGGGCCAGTATAGTGTCGGC, which PBM binding z-score [1] is on record?
**A.** The PBM binding z-score was 4.01.

**Q.** And the PBM binding z-score [2]?
**A.** Its PBM binding z-score is 3.6.

**Q.** And the PBM binding z-score [3]?
**A.** The PBM binding z-score was 0.172.

**Q.** What about the PBM binding z-score [4] of the same sequence?
**A.** The PBM binding z-score was 2.19.

**Q.** And the PBM binding z-score [5]?
**A.** Its PBM binding z-score is -0.449.

**Q.** And the PBM binding z-score [6]?
**A.** The PBM binding z-score was 3.68.

**Q.** And the PBM binding z-score [7]?
**A.** The PBM binding z-score was 1.98.

**Q.** And the PBM binding z-score [8]?
**A.** Its PBM binding z-score is 2.43.

**Q.** And the PBM binding z-score [9]?
**A.** The PBM binding z-score was 0.234.

**Q.** What about the PBM binding z-score [10] of the same sequence?
**A.** The PBM binding z-score was 1.45.

**Q.** What about the PBM binding z-score [11] of the same sequence?
**A.** The PBM binding z-score was 0.799.

**Q.** And the PBM binding z-score [12]?
**A.** The PBM binding z-score was 2.08.

**Q.** What about the PBM binding z-score [13] of the same sequence?
**A.** Its PBM binding z-score is 0.502.

**Q.** What about the PBM binding z-score [14] of the same sequence?
**A.** The PBM binding z-score was -0.521.

**Q.** And the PBM binding z-score [15]?
**A.** Its PBM binding z-score is 0.769.

**Q.** What about the PBM binding z-score [16] of the same sequence?
**A.** The PBM binding z-score was 2.18.

**Q.** And the PBM binding z-score [17]?
**A.** Its PBM binding z-score is -0.691.

**Q.** What about the PBM binding z-score [18] of the same sequence?
**A.** Its PBM binding z-score is 2.98.

**Q.** What about the PBM binding z-score [19] of the same sequence?
**A.** Its PBM binding z-score is -0.473.

**Q.** And the PBM binding z-score [20]?
**A.** Its PBM binding z-score is 3.77.

**Q.** With ATCTCTAGGAAAAAGTTCAGTGAATCCCGAGGAT as the sequence, how does the PBM binding z-score [1] read?
**A.** Its PBM binding z-score is 0.0166.

**Q.** And the PBM binding z-score [2]?
**A.** Its PBM binding z-score is 0.275.

**Q.** What about the PBM binding z-score [3] of the same sequence?
**A.** Its PBM binding z-score is 0.466.

**Q.** And the PBM binding z-score [4]?
**A.** Its PBM binding z-score is 0.0384.

**Q.** What about the PBM binding z-score [5] of the same sequence?
**A.** The PBM binding z-score was 0.735.

**Q.** What about the PBM binding z-score [6] of the same sequence?
**A.** The PBM binding z-score was 0.653.

**Q.** And the PBM binding z-score [7]?
**A.** Its PBM binding z-score is 1.18.

**Q.** What about the PBM binding z-score [8] of the same sequence?
**A.** The PBM binding z-score was 3.25.

**Q.** And the PBM binding z-score [9]?
**A.** Its PBM binding z-score is 1.41.

**Q.** And the PBM binding z-score [10]?
**A.** Its PBM binding z-score is 2.47.

**Q.** And the PBM binding z-score [11]?
**A.** The PBM binding z-score was -0.718.

**Q.** What about the PBM binding z-score [12] of the same sequence?
**A.** The PBM binding z-score was -0.0888.

**Q.** What about the PBM binding z-score [13] of the same sequence?
**A.** Its PBM binding z-score is 0.814.

**Q.** What about the PBM binding z-score [14] of the same sequence?
**A.** Its PBM binding z-score is 0.266.

**Q.** What about the PBM binding z-score [15] of the same sequence?
**A.** The PBM binding z-score was 0.423.

**Q.** What about the PBM binding z-score [16] of the same sequence?
**A.** The PBM binding z-score was 0.837.

**Q.** What about the PBM binding z-score [17] of the same sequence?
**A.** Its PBM binding z-score is 0.888.

**Q.** What about the PBM binding z-score [18] of the same sequence?
**A.** Its PBM binding z-score is 0.235.

**Q.** And the PBM binding z-score [19]?
**A.** The PBM binding z-score was 1.

**Q.** What about the PBM binding z-score [20] of the same sequence?
**A.** Its PBM binding z-score is 1.78.

**Q.** What does the source list for CTCGAAAGGTCGGTTGAGGTGAGTATACGGATAA?
**A.** PBM binding z-score [1]: 2.05; PBM binding z-score [2]: 1.7; PBM binding z-score [3]: -0.0944; PBM binding z-score [4]: 1.35; PBM binding z-score [5]: -0.0787; PBM binding z-score [6]: 2.63; PBM binding z-score [7]: 0.61; PBM binding z-score [8]: 1.18; PBM binding z-score [9]: -0.156; PBM binding z-score [10]: 0.663; PBM binding z-score [11]: -0.0424; PBM binding z-score [12]: 0.699; PBM binding z-score [13]: 0.597; PBM binding z-score [14]: -0.651; PBM binding z-score [15]: 0.927; PBM binding z-score [16]: 3.19; PBM binding z-score [17]: -0.354; PBM binding z-score [18]: 3.13; PBM binding z-score [19]: 0.103; PBM binding z-score [20]: 2.98
